# GluA2 TARP mod: modulates AMPAR-stargazin complexes. O88602+P19491. HEK293 GluA2+stargazin, membrane potential dye (FDSS), glutamate EC50; hits were called plate by plate, in both directions. calls only at 30 µM. 40,000 tested, 3.5% active;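 active means any of four per-well response measures lying three or more SD from its plate-wide compound average, in either direction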
# GIRK2 act: Activates human GIRK2-containing potassium channels. HEK293 GIRK2/NPY4 cells, thallium flux fluorescence. activation (% efficacy), % for hits at 37.5 µM. P48051. 34,000 tested, under 10 active;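 active means primary screen hit, no activity in plain HEK293 cells, and in GIRK2-only cells above 5% efficacy rising with concentration; inactive means the rest, including fluorescent compounds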;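 further: efficacy is normalized control-subtracted fluorescence 15 s after thallium addition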
# Numbers without * were called inactive; i = inactive; . = no result given; + = active, no number. The full list was thinned out, with hits kept by preference.
SMILES,GluA2 TARP mod,GIRK2 act
O=C(Nc1ccc2c(c1)Cc1ccccc1-2)c1csc(-c2cnccn2)n1,i,i
Cc1ccc2nc(NC(=O)c3ccc(S(=O)(=O)C(C)C)cc3)sc2c1,+,.
O=C(CSc1nccnc1N1CCSCC1)Nc1cc(Cl)ccc1Cl,i,i
COc1ccc(C(CNC(=O)c2cc(OC)cc(OC)c2)N2CCOCC2)cc1 (stereo not given),i,.
CC(C)C(=O)Nc1ccc(SCC(=O)Nc2ccc(Cl)c(Cl)c2)nn1,i,i
CCOc1cccc2sc(NC(=O)c3cc(C)nn3CC)nc12,+,.
Cn1c(=O)c(C(=O)NCCc2ccc(S(N)(=O)=O)cc2)cc2cccnc21,i,i
O=C(NC(c1ccccc1)c1ccccc1)N1CCC(c2cccs2)CC1,i,i
COc1ccc(-n2nnc(C(=O)OCc3ccccc3F)c2C)cc1Cl,i,i
Cc1nn(C(C)(C)C)c(OC(=O)c2ccccc2Br)c1S(=O)(=O)c1ccccc1,+,.
CCOc1ccccc1NC(=O)C(=O)NCCC(c1ccccc1)c1ccccc1,i,.
COc1ccc(-c2cc(CC(=O)N3CCc4ccccc4C3)no2)cc1OC,i,i
CCc1ccc(-c2cc3c(=O)n(Cc4nc(-c5cccc(C(F)(F)F)c5)no4)ccn3n2)cc1,+,i
COc1ccc(S(=O)(=O)CCC(=O)Nc2cc(C)cc(C)c2)cc1,i,i
COc1ccc(CCC(=O)Nc2ccc(N3CCCCC3=O)c(OC)c2)cc1,i,i
O=C(Cc1cccs1)NNC(=O)c1cccn(Cc2ccc(Cl)c(Cl)c2)c1=O,+,i
Cc1c(O)ccc2cc(S(=O)(=O)c3ccc(F)cc3)c(=O)oc12,+,.
Cc1nnc(NC(=O)CCc2csc(NC(=O)c3ccc(Cl)cc3)n2)s1,i,i
CCCC(=O)N(CCN1CCOCC1)c1nc2cc(OC)ccc2s1,+,i
COc1ccc(-c2ccc(=O)n(CCNC(=O)c3ccc(S(=O)(=O)N4CCCCC4)cc3)n2)cc1,+,.
CN(C)c1ccc(C(=O)Nc2nnc(-c3cccs3)o2)cc1,+,.
NC(=O)c1ccc(NC(=O)CCc2csc(NS(=O)(=O)c3ccccc3)n2)cc1,+,i
CC(=O)Nc1ccc(S(=O)(=O)n2nc(C)c(C)c2C)cc1,+,.
Cc1nc2sccn2c(=O)c1NC(=O)Nc1cccc(F)c1,i,i
CC(c1ccccc1)N1C(=O)CC(N2CCOCC2)C1=O (stereo not given),+,.
SMILES,GluA2 TARP mod,GIRK2 act
O=C(Cn1cccn1)N1CCN(c2ccccc2O)CC1,i,.
O=C(c1cc(=O)c2ccccc2o1)N(C(=O)N1CCCCC1)c1ccc(Cl)cc1,+,.
CCS(=O)(=O)N1CCN(c2ccc(Nc3cccc(C)n3)nn2)CC1,+,i
Cc1cc(NC(=O)CSc2nc3ccccc3o2)sn1,.,i
CCn1ccc(C(=O)Nc2nc(-c3ccccc3)c(C(=O)c3ccccc3)s2)n1,.,i
CC1=NN(c2ccccc2)C(=O)C1C(=O)c1ccc(C)c(C)c1 (stereo not given),+,i
O=C(NCC1(O)CCc2ccccc21)Nc1cccc(C(F)(F)F)c1 (stereo not given),+,i
O=C(COc1ccccc1)NCC1CCN(c2ncccn2)CC1,i,i
COC(=O)c1ccc(OC)c(CN2C(=O)N(Cc3ccc(OC)cc3)S(=O)(=O)c3ccccc32)c1,i,i
COc1ccc(S(=O)(=O)Nc2ccc(CC(=O)N3CCCC3)cc2)cc1F,i,i
O=C1CC2(CCN(C(=O)c3ccc(-c4ccccc4)cc3)CC2)Oc2ccccc21,i,.
COc1ccc(S(=O)(=O)NCCC(=O)N(C)C)cc1N(C)S(=O)(=O)c1ccccc1,i,.
COc1ccccc1CNc1nc2ccccc2nc1NS(=O)(=O)c1ccccc1,+,.
COCCN=Cc1c(NCCOC)nc2ccccn2c1=O,+,i
O=C(Cc1csc(SCC(=O)c2cccs2)n1)NCCc1ccccc1,.,i
Cc1ccc(CNC(=O)c2cnc3c(c(C)nn3-c3ccc(F)cc3)c2Cl)cc1,i,i
O=C(C1COCC(=O)N1Cc1ccccc1)N1CCC(Cc2ccccc2)CC1 (stereo not given),i,i
CCCS(=O)(=O)N1CCCc2cc(NS(=O)(=O)c3cc(C)ccc3OC)ccc21,+,.
COc1ccc(-c2ccc(C#N)c(SCc3ccc(C#N)cc3)n2)cc1,i,i
COc1cc(C(=O)Oc2ccc3c(c2)O/C(=C\c2cccs2)C3=O)cc(OC)c1OC,i,.
COc1ccc(CNC(=O)NCC2CCN(S(C)(=O)=O)CC2)cc1,i,i
CC(C)c1nnc(NC(=O)c2ccc(N3C(=O)c4ccccc4C3=O)cc2)s1,i,i
COc1ccccc1OCCn1c(CNC(=O)c2ccco2)nc2ccccc21,.,i
CCOc1ccc(-c2nnc(NC(=O)CC)o2)cc1OCC,+,i
CCOc1ccc(OCCNC(=O)c2cc3cccc(OCC)c3oc2=O)cc1,i,i
SMILES,GluA2 TARP mod,GIRK2 act
CCN(CC)C(=O)Oc1ccc2c(=O)c(-c3ccccc3)c(C)oc2c1,i,.
COc1ccc(C(=O)Nc2nnc(-c3ccccc3OC)o2)cc1,i,.
CCn1nccc1C(=O)Nc1ccc2c(c1)OCCO2,i,i
Cn1nnc2c(=O)n(CC(=O)Nc3ccccc3)cnc21,i,i
CCNc1nc2c(c(=O)n(C)c(=O)n2C)n1CCCOc1ccccc1,i,i
CCOCCn1c(-n2nc(C)cc2C)nc2c1c(=O)n(Cc1cccc(C)c1)c(=O)n2C,+,i
CSc1ccccc1CN1CCC(CNC(=O)/C=C/c2ccc3c(c2)OCO3)CC1,i,i
O=C1CC(c2nc3ccccc3n2CC(=O)N2CCCc3ccccc32)CN1Cc1ccccc1 (stereo not given),i,.
COC(=O)N1CCC(CNC(=O)C(=O)NCCc2ccccc2)CC1,i,i
CSc1ccccc1NC(=O)C(=O)NCCn1ccnc1C,i,i
Cc1nc(NCCNC(=O)Nc2ccc(C)c(F)c2)cc(-n2cccn2)n1,i,i
O=C(CSc1nnc(-c2ccncc2)o1)Nc1cccc([N+](=O)[O-])c1,i,i
Cc1cc(C(=O)N2CCN(Cc3nnnn3-c3ccc(F)c(F)c3)CC2)no1,i,i
COC(=O)c1c(NC(=O)c2ccco2)sc2c1CC(C)(C)NC2(C)C,+,i
COCC(C)(O)CNC(=O)c1cc(OC)cc(OC)c1 (stereo not given),i,i
COCC(C)(O)CNC(=O)c1cccn(C)c1=O (stereo not given),+,i
O=C(Nc1ccc(SCC(=O)N2CCN(c3ccccc3)CC2)nn1)C1CC1,i,i
COc1ccc2sc(N(CC3CCCO3)C(=O)c3cc(C)no3)nc2c1 (stereo not given),.,i
COc1cc(/C=C2\SC(=S)N(c3ccc(O)cc3)C2=O)cc(OC)c1OC,i,.
